Screening results (PubChem BioAssay)
Sampled rows, rich in hits. Any-hit rate of the full collection: about 19%.
DT40 TDP1 no CPT = qHTS for Inhibitors of human tyrosyl-DNA phosphodiesterase 1 (TDP1): qHTS in cells in absence of CPT; DT40 Tdp1-/- hTDP1 cells, no CPT, ATP luminescence, 48 h; Potency, µM (titrated, usually from 46.2 µM), for the others: top-dose activity change, negative = growth inhibition, hits mostly inhibitors; 15% of 420,000 active; AID 686978, 2013; note: potency is the fitted concentration of half-maximal effect; % is set by controls: 0 for no effect and ±100 for the full control effect; nearly all actives have a fitted effect of over 55% in size
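Stably hTDP1-transfected Tdp1-null chicken DT40 cells were treated with library compounds minus camptothecin and grown for at least 48 hr at 37 °C, after which cellular ATP was quantified by luminescence.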
DT40 TDP1 CPT = growth inhibition of DT40 Tdp1-/-;hTDP1 cells with camptothecin (screen for TDP1 inhibitors); chicken DT40 Tdp1-/-;hTDP1 cells + 20 nM CPT, ATP luminescence, 48 h; Potency, µM (doses to about 46.2 µM), for the others: at the top dose activity change, negative = growth inhibition, most hits filed as inhibitors; 12% of 420,000 active; note: potency is the fitted concentration of half-maximal effect; % is set by controls: 0 for no effect and ±100 for the full control effect; nearly all actives have a fitted effect of over 55% in size
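Chicken DT40 Tdp1-/- cells stably complemented with human TDP1 were seeded at 400 cells/well in medium containing 20 nM camptothecin, exposed to pin-transferred compounds, and grown at 37 °C for at least 48 hr. Viability was read as ATP luminescence.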
HepG2 tox = kills HepG2 cells in TGF-b inhibitor counter-screen | HepG2 CAGA-GFP viability, ATP luminescence, 18 h | Potency, µM (series often up to 46.1 µM), inactives show top-dose activity change, negative = cytotoxicity, usual class: cytotoxic | 0.76% of 410,000 active | AID 588856; note: potency is the fitted concentration of half-maximal effect
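HepG2 CAGA-GFP cells (1000/well, DMEM with 1% FBS) received compound, then TGF-beta at 500 pg/mL final, and were incubated 18 hours at 37 degrees C. Viability was read by CellTiter-Glo luminescence. Media-only wells were set as complete cell-killing and DMSO as no toxicity.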
ASM inhibitor = blocks human secretory acid sphingomyelinase; Potency, µM (doses to about 57.5 µM), for the others: at the top dose activity change, negative = inhibition, actives largely listed as inhibitors; 0.006% of 340,000 active; AID 504937; placental ASM, HMU-PC fluorogenic substrate, 60 min; note: potency is the fitted concentration of half-maximal effect
Target sequence (P17405 47-631 limits assumed): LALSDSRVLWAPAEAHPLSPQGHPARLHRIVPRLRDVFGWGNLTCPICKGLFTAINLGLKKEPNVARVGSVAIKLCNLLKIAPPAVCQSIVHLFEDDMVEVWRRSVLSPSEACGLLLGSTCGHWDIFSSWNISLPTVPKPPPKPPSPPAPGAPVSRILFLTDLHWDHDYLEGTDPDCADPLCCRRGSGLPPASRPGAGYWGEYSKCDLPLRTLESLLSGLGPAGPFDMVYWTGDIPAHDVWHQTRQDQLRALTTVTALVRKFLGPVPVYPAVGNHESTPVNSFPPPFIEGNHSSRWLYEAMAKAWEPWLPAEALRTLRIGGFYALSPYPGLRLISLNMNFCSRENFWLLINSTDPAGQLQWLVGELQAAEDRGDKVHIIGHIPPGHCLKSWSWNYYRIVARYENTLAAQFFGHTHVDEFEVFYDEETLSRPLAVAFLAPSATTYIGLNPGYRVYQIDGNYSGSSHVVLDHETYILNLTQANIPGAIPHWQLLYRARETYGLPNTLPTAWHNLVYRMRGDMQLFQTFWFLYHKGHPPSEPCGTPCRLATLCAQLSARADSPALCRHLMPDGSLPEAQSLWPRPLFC
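Human placenta-derived ASM preincubated with compound 10 min at room temperature, then reacted with 9 uM (final) fluorogenic HMU-PC substrate for 60 min at 37 C. Stop solution raises pH to 10; fluorescence read at Ex 386/Em 447 nm.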
TGFb SMAD3 inh = inhibitors of TGF-b signaling. HepG2 CAGA-GFP TGF-b/SMAD3 reporter, GFP fluorescence, 18 h; TGF-beta stimulated, 500 pg/mL final. Potency, µM (highest dose often 46.1 µM), without a hit: top-dose activity, negative = inhibition, usual class: inhibitors. 1.2% of 410,000 active. AID 588855; note: potency is the fitted concentration of half-maximal effect; % is set by controls: 0 for no effect and ±100 for the full control effect; nearly all actives have a fitted effect of over 65% in size
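Read-out: total well GFP (ex488/em500-530) summed from mean per-cell fluorescence. Cells: HEPG2 CAGA-GFP, 1% FBS DMEM, 18 h at 37 degrees C with 500 pg/mL final TGF-beta. Unstimulated wells served as the full-inhibition control; stimulated DMSO wells = 0%.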
IL1B secr inh = inhibitors of inflammasome signaling (IL-1 beta secretion); 4.7% of 360,000 active; AID 743279; activity change, % at 57.5 µM; THP-1 LPS/ATP IL-1B secretion, AlphaLISA, 16 h; hits give low values; in the data active = activity change below about -50%; inconclusive = mostly about -30% to -49%; note: % is set by controls: 0 for no effect and ±100 for the full control effect
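THP-1 cells pretreated 1 hr with compounds (up to 57.5 uM final), then stimulated with LPS (250 ng/mL final) plus ATP (1.25 mM final); secreted IL-1B measured by AlphaLISA after 16 hr, decreased signal indicating inhibition.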
* hit, by the source's call; i = inactive; ? = inconclusive; nt = not tested or not shown; [ ] = dose if it differs, or a comment. Unless noted, calls come from the whole dose curve; as a rule, active = well fitted curve in the direction sought with a large enough effect; inconclusive = small, poorly fitted or top-dose-only effect, or another doubt; inactive = no such curve, though single readings can be large; an effect the other way counts as inactive or inconclusive.

SMILES | DT40 TDP1 no CPT | DT40 TDP1 CPT | HepG2 tox | ASM inhibitor | TGFb SMAD3 inh | IL1B secr inh
CCC(C)NCC(=O)Nc1cc(S(=O)(=O)N(CC)c2ccccc2)ccc1Cl (stereo unspecified) | 23µM* | 21µM* | -7% | -1% | -28% | -53*
CC(Sc1nnc(CN2CCCC2)n1Cc1ccccc1)C(=O)Nc1ccc(F)cc1Cl (stereo unspecified) | 26µM* | 18µM* | -10% | 0% | ? | ?
Cc1ccccc1C1C(C#N)=C(N)N(N(C)C)C2=C1C(=O)CC(C)(C)C2 (stereo unspecified) | -6% | 6% | 6% | 48% | -7% | 0
CC(=O)Nc1cccc(-c2ccnc3c2CC(C(=O)Nc2cccnc2)O3)c1 (stereo unspecified) | ? | -32% | -11% | nt | -10% | 12
CCOC(=O)c1cc2c(c(-c3cccc(C#Cc4ccc(OC)c(OC)c4)c3)n1)[C@@H](CCO)N(S(=O)C(C)(C)C)C2 (stereo partly specified) | ? | ? | -16% | nt | ? | -28
Cc1ccc(NC2CCCCC2NS(=O)(=O)c2ccccc2)c(C)c1 (stereo unspecified) | -12% | ? | -13% | -12% | ? | 19
COc1ccc(C)c2sc(N(CCN(C)C)C(=O)/C=C/c3cccs3)nc12 | ? | ? | 11µM* | -11% | ? | -71*
CCN(C(=O)c1ccco1)c1nc(-c2ccc(OC)cc2)cs1 | ? | -6% | 4% | -4% | -1% | 5
CCCCc1cc2c(cn1)=C(OC(=O)c1cnc3ccccc3n1)C(C)(OC(=O)CC)C(=O)C=2 (stereo unspecified) | 3% | -30% | -22% | -1% | 1% | 37
CCCCC(=O)OCc1cc(=O)n2nc(C3CC3)sc2n1 | -20% | -19% | -2% | nt | 0% | nt
c1ccc(C2=Nn3c(Cn4nnc5ccccc54)nnc3SC2)cc1 | -25% | -1% | -52% | 0% | -1% | -1
CCOC(=O)C1CCN(C(=O)c2cccnc2Oc2ccccc2)CC1 | -13% | -4% | 7% | 2% | -4% | -1
COc1cc(OC)c(-c2nc(-c3ccncc3)no2)cc1OC | 16µM* | ? | -32% | 9% | ? | nt
CCOC(=O)c1ccn(-c2nc(-c3cccc(OC)c3)cc(C(F)(F)F)n2)n1 | 21µM* | 15µM* | -2% | nt | 1% | nt
CCOC(=O)c1ccc(CN(Cc2ccc(C)cc2)S(=O)(=O)c2ccc(F)c(C(=O)Nc3ccc(C)c(F)c3)c2)cc1 | -17% | -6% | -4% | nt | -11% | nt
CN(C)c1cccc(C(=O)Nc2nc3ccccc3[nH]2)c1 | 12µM* | ? | -12% | 21% | 2% | ?
CN(C)/C=C/C(=O)c1nn(-c2ccc(F)cc2)ccc1=O | -3% | -2% | 5% | -2% | 10% | -15
Cc1c(C(=O)C(=O)N2CC=C(c3ccccc3)CC2)c2ccccc2n1C | 2.6µM* | 2.9µM* | 5% | -11% | 8% | 33
Cc1nc2cc(NC(=O)[C@@H]3C[C@@H](Sc4ccccn4)CN3Cc3cccc(F)c3)ccc2s1 | -19% | 15%[9.04 µM] | nt | nt | nt | nt
CCOc1ccc(C(=O)NC(=S)Nc2ccc(N3CCCCC3)cc2)cc1[N+](=O)[O-] | ? | 12µM* | -6% | -3% | -26% | 9
CN(CCC1CCOCC1)C(=O)C1CCC(=O)N(CCc2cccc(F)c2)C1 (stereo unspecified) | -9% | -1% | 21% | 0% | 12% | 15
C=CC(C1=CC(=O)C(OC)=C(OC)C1=O)c1ccccc1 (stereo unspecified) | 0.73µM* | 0.82µM* | nt | nt | nt | nt
CCCN(C(=O)c1cc2c(s1)-c1ccccc1OC2)c1ccc(C(C)C)cc1 | nt | nt | -9% | nt | 4% | nt
O=[N+]([O-])c1ccc(N2CCN(C(=S)Nc3cccc(F)c3)CC2)cc1 | 9.2µM* | 8.2µM* | -8% | -11% | ? | -20
CCS(=O)(=O)c1ncc(Cl)c(C(=O)N(Cc2ccccc2)c2ccc(OC)cc2)n1 | 0.65µM* | 1µM* | 3.2µM* | nt | 3.2µM* | nt
SMILES | DT40 TDP1 no CPT | DT40 TDP1 CPT | HepG2 tox | ASM inhibitor | TGFb SMAD3 inh | IL1B secr inh
COc1ccc(C)cc1/C=C/C(=O)N1CCN(S(=O)(=O)c2cccs2)CC1 | ? | 21µM* | -23% | nt | 0% | -10
C/C=C/c1cccc(-c2nc(C(=O)N3CCN(C)CC3)cc3c2[C@@H](CCO)N(C(=O)NC(C)C)C3)c1 | -5% | 4% | nt | nt | nt | -10
CN(C)/C=N/c1nc(-c2ccc3ccccc3c2)cs1 | -1% | -25% | -21% | -3% | 0% | -61*
CCOC(=O)C1CCCN(C(=O)COc2ccc(C(C)(C)C)cc2)CC1 (stereo unspecified) | 15µM* | 21µM* | 2% | nt | -3% | 0
Cc1cccc(Nc2nnc(-c3ccc(C)c(S(=O)(=O)N4CCN(C)CC4)c3)c3ccccc23)c1 | ? | 21µM* | -19% | nt | ? | nt
COc1ccc(-n2ncc3c(=O)n(CC(=O)NC(C)C)cnc32)cc1 | 12% | 3% | -7% | -1% | 13% | 1
C[C@@]12CCC3c4ccc(OS(=O)(=O)O)cc4CCC3C1CCC2O (stereo partly specified) | -3% | 1% | nt | nt | nt | nt
COc1ccc(C(=O)NCCc2ccccc2)cc1OC | 9% | -10% | -5% | 3% | 24% | -1
CCc1nc(Oc2cccc(F)c2)c2oc3ccccc3c2n1 | ? | ? | -28% | nt | 0% | nt
COc1ccc(OC)c(N(C(=O)c2ccco2)C(C(=O)NC2CCCC2)c2cc(OC)c(OC)c(OC)c2)c1 (stereo unspecified) | ? | -23% | 1% | -3% | -11% | -8
CC(=O)Nc1cncc(-c2cccc(N(C)C)c2)n1 | 0% | -10% | 5% | nt | 1% | 11
CC(C)(C)C1CCc2oc3ccc(NS(=O)(=O)c4ccc(C(=O)O)cc4)cc3c2C1 (stereo unspecified) | -10% | -2% | -121% | nt | 22µM* | nt
COC(=O)c1ccc(NC(=S)NC2CCCCC2C)cc1 (stereo unspecified) | 26µM* | 23µM* | -35% | -2% | ? | -5
CCC(C(=O)Nc1ccon1)c1ccccc1 (stereo unspecified) | 2% | -1% | 0% | 0% | -1% | 7
